Screening data deposited in PubChem BioAssay by National Center for Advancing Translational Sciences (NCATS).
RXFP1 antag = qHTS Assay for Antagonists of the Relaxin Receptor RXFP1; Relaxin receptor 1 (Homo sapiens), Q9HBX9; HEK293-RXFP1, relaxin-stimulated cAMP HTRF, 30 min; stronger effect = lower value; activity change, negative = inhibition, % at 57.5 µM; 350,000 tested, 0.59% active;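 active means activity change of -60% or lower, but not beyond a set lower limit; inconclusive means change between -60% and -40%, or beyond the set limit; inactive means change above -40%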; further: on the % scale 0 is the no-effect control and ±100 the full control effect
KCNH2 3.1 inh = qHTS for Inhibitors of KCHN2 3.1: Mutant qHTS; Potassium voltage-gated channel subfamily H member 2, brain isoform KCNH2 3.1 (human); U2OS KCNH2 3.1, thallium flux FluxOr; stronger effect = lower value; activity change, % (tested at about 1.8 µM); 340,000 tested, 0.95% active; AID 720553, 2013;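 active means maximum activity change below -70%; inconclusive means maximum activity change from -70% to -50%; inactive means maximum activity change above -50%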;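 further: thallium influx rate constant from kinetic fluorescence after stimulation buffer; on the % scale 0 is the no-effect control and ±100 the full control effect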
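Channel expression came from 3.1 mutant virus (1.77 x 10^8 /mL) applied to suspended U2OS cells for 4 h. Flux was tracked with FluxOr dye plus Red40 quencher, and kinetic rate constants normalized to controls.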
PTHR1 ag = qHTS for PTHR1 Agonists: Primary Screen; Parathyroid hormone/parathyroid hormone-related peptide receptor (Homo sapiens), Q03431; HEK293 GP2 PTHR1 cells, GloSensor cAMP luminescence, 1 h; Potency, µM (titrated, usually from 115 µM), for inactives: top-dose activation, usual class: activators; 410,000 tested, 0.075% active; AID 743266, 2014; further: potency means the concentration at half of the fitted maximal effect; nearly all actives have a fitted effect of over 55% in size
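HEK-293-derived GP2 cells expressing PTHR1 and a GloSensor cAMP reporter, 3,000/well, plated overnight, given luciferin plus IBMX (each 0.5 mM as added) for 1 h at 37 °C, then compound for 1 h at 37 °C. Luminescence was read after 15 min at room temperature.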
hERG WT inh = qHTS for Inhibitors of KCHN2 3.1: Wildtype qHTS | Voltage-gated inwardly rectifying potassium channel KCNH2 (Homo sapiens), Q12809 | U2OS, BacMam KCNH2, thallium flux FluxOr; stronger effect = lower value | activity change, % at 1.84 µM | 340,000 tested, 0.37% active | AID 720551, 2013;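 active means maximum activity change below -70%; inconclusive means maximum activity change between -70% and -50%; inactive means maximum activity change above -50%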; further: on the % scale 0 is the no-effect control and ±100 the full control effect
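U2OS cells were transduced with wild-type KCNH2 virus (2.03 x 10^8 / mL) for 4 h at room temperature, then cultured overnight at 37 C. Thallium flux was read with FluxOr dye. Rate constants were normalized to DMSO controls.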
GRP78 ERSR act = qHTS for Inducers of the Endoplasmic Reticulum Stress Response (ERSR) in Human Glioma: qHTS | U87-MG GRP78 promoter luciferase reporter, 16 h | Potency, µM, for the others: at the top dose activation, hits mostly activators | 420,000 tested, 0.02% active; further: potency means the concentration at half of the fitted maximal effect; series mostly up to about 76 µM; % of control where 0% means no effect; nearly all actives have a fitted effect of over 35% in size
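ERSR induction read as luciferase luminescence (Bright-Glo, 10 min at room temperature) in stably transfected human U87-MG glioma cells exposed to compounds for 16 h, using GRP78 as sensor.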
RXFP1 agonist = qHTS Assay for Agonists of the Relaxin Receptor RXFP1 | Relaxin receptor 1 (Homo sapiens), Q9HBX9 | HEK293T-RXFP1 cAMP TR-FRET, 30 min; response scale: percent of porcine relaxin response, buffer zero | Potency, µM (top dose mostly 57.5 µM), for inactives: at the highest dose activation, actives largely listed as activators | 370,000 tested, 0.3% active | AID 2676, 2010; further: potency means the concentration at half of the fitted maximal effect; on the % scale 0 is the no-effect control and ±100 the full control effect; nearly all actives have a fitted effect of over 60% in size
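cAMP rise read by TR-FRET after 30 min, 37C compound exposure (up to 58 uM) in RXFP1-transfected HEK293 cells with Ro 20174 present. EC50 from Hill-equation fits, with 29 nM porcine relaxin as 100% and buffer as basal.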
The depositor's hits bear a star; i = inactive; ? = inconclusive; . = no result given; [ ] = another dose, or the depositor's remark. Hits are enriched below; roughly 1.4% of the tested compounds scored in any of these assays. Unless noted, the call rests on the fitted dose curve; in most records, active means well fitted curve in the direction sought with a large enough effect; inconclusive means small, poorly fitted or top-dose-only effect, or another doubt; inactive means no such curve, though single readings can be large; an effect the other way counts as inactive or inconclusive.

SMILES | RXFP1 antag | KCNH2 3.1 inh | PTHR1 ag | hERG WT inh | GRP78 ERSR act | RXFP1 agonist
COc1ccc(OCC(=O)Nc2c(C(=O)N(CCN(C)C)Cc3ccco3)oc3ccccc23)cc1 | -16 | -111* | ? | ? | 0% | 1%
COc1ccc2[nH]c3c(NCCC4=CCCCC4)ncnc3c2c1 | -71* | -12 | -47% | 1 | 2% | -1%
COc1cccc(-c2ccc(C#N)c(SCC(=O)NCc3ccco3)n2)c1 | -5 | 10 | -88% | 4 | 6% | 35µM*
O=C(CN1C(=O)c2ccccc2C1=O)Nc1ccc(N2CCOCC2)cc1 | -7 | -8 | i | 1 | -3% | -1%
COc1ccc(/C=C(\NC(=O)c2ccc([N+](=O)[O-])cc2)C(=O)NCCN2CCOCC2)cc1 | 1 | -78* | -3% | -118* | -5% | 0%
O=C1/C(=C/c2ccncc2)SC(=S)N1N1CCOCC1 | -34 | 9 | -24% | -1 | -6% | -1%
CCCN(CCC)c1ccc(/C=N/NC(=O)CN2CCOCC2)cc1 | -2 | 16 | i | -1 | -2% | 0%
Cc1ccc2oc3c(c(=O)c2c1)C(c1ccc(OCC(N)=O)cc1)N(Cc1ccc2c(c1)OCO2)C3=O (stereo unspecified) | -5 | . | i | . | 1% | -2%
Cc1cc(NC(=O)COc2ccc(F)c(Cl)c2)no1 | 2 | 8 | 10% | -5 | -1% | 0%
Cc1ccc(NC(=O)CCNC(=O)Nc2ccccc2)cc1S(=O)(=O)N(C)C | -1 | -8 | -60% | 5 | -4% | 1%
Cc1cc(N2CCN(C)CC2)nc2ccc(NC(=S)N3CCN(c4ccccn4)CC3)cc12 | -13 | 6 | i | 1 | -3% | 2%
CCOc1ccc(-n2c([S-])c(C(=O)Nc3ccc(S(=O)(=O)N4CCOCC4)cc3)[n+]3cc(C(N)=O)ccc23)cc1 | -2 | -44 | -2% | -21 | -2% | 32µM*
COc1ccc(/C=C(\NC(=O)c2cccs2)C(=O)NCc2ccco2)cc1OC | -3 | -2 | i | 2 | -3% | -6%
CCOc1cccc2cc(C(=O)NCc3ccc(C)cc3)c(=N)oc12 | 15 | -208* | 29% | -6 | 9% | 3%
COc1ccc(C(=O)Oc2cccc3cccnc23)cc1[N+](=O)[O-] | -23 | -11 | -13% | -2 | -2% | 0%
Cc1csc(=O)n1CCC(=O)OCc1nnc(-c2ccccc2Cl)o1 | -1 | 3 | i | -85* | -3% | .
COc1ccc(OCC(O)Cn2c(=N)n(Cc3ccccc3)c3ccccc32)cc1 (stereo unspecified) | 10 | -7 | ? | -1 | -6% | 1%
O=C(CCS(=O)(=O)c1nc(-c2ccc3c(c2)OCO3)cc(C(F)(F)F)n1)Nc1ccccc1F | -24 | . | -40% | . | ? | 16%
CCOC(=O)c1c(NC(=O)C2COc3ccccc3O2)sc2c1CCN(Cc1ccccc1)C2 (stereo unspecified) | 3 | ? | -22% | -20 | 2% | 1%
CC(=O)c1c(C)[nH]c(C(=O)COC(=O)CCSc2ccccc2)c1C | -64* | -7 | -6% | 6 | 1% | 0%
CNC(=O)c1c(NC(=O)Cc2coc3ccc(OC)cc23)sc2c1CCCC2 | -10 | . | -30% | . | -2% | 0%
Cn1c(CN2CCCCC2)nc2cc([N+](=O)[O-])ccc21 | -8 | -185* | i | 12 | -3% | 2%
CCn1cc(S(=O)(=O)CC(=O)Nc2cc(C)ccc2C)c2ccccc21 | 10 | -118* | -6% | 3 | -4% | 0%
CC(=O)Oc1c(I)cc(I)cc1C(=O)Nc1ccc(Cl)cc1 | -96* | -10 | -90% | 2 | 0% | 4%
CC(=O)c1ccc(S(=O)(=O)N2CCN(c3ccnc4cc(Cl)ccc34)CC2)cc1 | 3 | -98* | -55% | -123* | 2% | .
SMILES | RXFP1 antag | KCNH2 3.1 inh | PTHR1 ag | hERG WT inh | GRP78 ERSR act | RXFP1 agonist
CC(=O)Nc1cc(-c2ccccc2)cn2c(-c3ccc(F)cc3)cnc12 | . | . | -5% | . | 5% | .
CCC1(c2ccc(F)cc2)NC(=O)N(CC(=O)NCC(=O)Nc2cccc(C)c2C)C1=O (stereo unspecified) | -79* | 2 | i | -4 | 2% | -1%
Cc1cc(C)n(-c2nc(SCCN(C)C)c3c4c(sc3n2)CCCC4)n1 | -61* | -5 | -4% | 9 | 0% | 4%
CCOC(=O)c1ccc(NC(=O)c2c(NCc3sccc3C)sc3c2CCCCC3)cc1 | -3 | . | -17% | . | ? | -1%
COC(=O)c1ccc(Oc2ccc(S(=O)(=O)N3CCCCC3)cc2N)cc1 | -1 | 3 | -43% | 3 | -5% | 2%
COc1cc(C)c(CN2CCN(CC(=O)Nc3ccccc3C(=O)NC3CC3)CC2)cc1OC | -4 | -107* | -24% | -83* | 0% | -2%
COc1cc(SC)ccc1C(=O)Nc1ccc(C)cc1 | -21 | -16 | -38% | -10 | -5% | -1%
COCCN1C(=O)Cc2c1nc(N)c1c(N)nc(N3CCN(c4ccc(F)cc4)CC3)c(C#N)c21 | -3 | 16 | -12% | -24 | -4% | 3%
Cc1cc(SCC(=O)N/N=C/c2ccc(O)c(O)c2)nc2ccccc12 | -67* | 2 | -29% | -6 | ? | -3%
Cc1ccc(-n2c(SCC(=O)Nc3ccc4c(c3)OCO4)nnc2-c2cccs2)cc1 | -25 | ? | -19%[57.5 µM] | -154* | -10% | 1%
Cc1nc2c(sc(=S)n2Cc2ccco2)c(=O)n1CC(=O)Nc1ccc(F)cc1 | -9 | -87* | -45% | 21 | -5% | 4%
NC(=O)c1ccc(NC(=O)CSc2nnc(C3CCCCC3)n2N)cc1 | 0 | -138* | i | 7 | -1% | 3%
COc1ccc(NC(=O)CCC(=O)Nc2nnc(C(F)(F)F)s2)c(OC)c1 | -9 | 4 | i | -3 | -4% | 2%
Cc1cccc(C)c1-n1nnnc1C(c1ccnc2ccccc12)N(C)Cc1ccc(Cl)c(Cl)c1 (stereo unspecified) | . | . | -4% | . | . | .
COc1cc(C(O)c2nc(-c3ccccc3C)cs2)ccc1F (stereo unspecified) | . | . | -5% | . | -4% | .
Fc1ccc(C(CCNCc2ccccn2)c2ccc(Cl)cc2)cc1 (stereo unspecified) | ? | -91* | 15% | -89* | -9% | 3%
